Data taken from PubChem BioAssay (NCATS).
Results filed as inconclusive are left out. A call without a number means that no potency is given here. Calls of active or inactive are those of the source. Calls come from the whole dose curve; as a rule, active = well fitted cell-killing curve with a large enough effect; inconclusive = small, poorly fitted or top-dose-only effect; inactive = flat fitted curve, though single readings scatter. Numbered stars: 1 amine (or outer) side, 2 acyl side, 3 side chain; on linkers, the order of the positions; unused ones are H or OH. Bridge positions count the residues as written; N and C are the ends. Square brackets hold non-standard residues; d marks the D form. Peptide text beside a SMILES is read from it. I, II: the chains in the order shown. Actinocin(9to1) = Cc1c2oc3c(C)ccc(C(=O)[*:1])c3nc-2c(C(=O)[*:2])c(N)c1=O; NMeV = CN[C@H](C(=O)O)C(C)C; Sar = CNCC(=O)O

experiment: qHTS of pediatric cancer cell lines to identify multiple opportunities for drug repurposing: Confirmatory screen for BT-12 cells (AID 1347112); settings: BT-12 rhabdoid tumor cells, viability; series mostly up to 45.9 µM; note: nearly all actives have a fitted effect of over 55% in size
Text: Drug repurposing or repositioning has been offered as a strategy for drug development in oncology programs. This approach has special potential for childhood cancers and other rare or orphan diseases, where the expected return on new drug development has been a disincentive to pharmaceuticals.
In this project we exploit the poly-pharmacology of drugs to discover new indications via phenotypic screening of a panel of 19 well-characterized cell lines derived from solid tumors seen in children and adolescents. The goal is to identify approved drugs with previously unrecognized anticancer properties that has the potential to reveal new mechanisms and biological processes involved in carcinogenesis or drug resistance. We employed a titration-based paradigm (quantitative high-throughput screening or qHTS), where all compounds were tested at multiple concentrations for their effect on cell viability. Concentration-response curves (CRCs) were derived directly from the primary screen, and both potency and efficacy values were used to identify compounds with robust bioactivity profiles. We screened the NIH Chemical Genomics Center (NCGC) Pharmaceutical Collection (NPC) and Mechanism Interrogation Plate (MIPE) small molecule collections of approved and investigational compounds against these cell lines; and measured metabolically active cells after 48 hours of compound treatment as a proxy for cell viability.
Assay Submitter: Nathalia J. Martinez, National Center for Advancing Translational Sciences, National Institutes of Health, Rockville, MD, USA; email: natalia.martinez@nih.gov
[1] Shen, M et al. Quantitative high-throughput phenotypic screening of pediatric cancer cell lines identifies multiple opportunities for drug repurposing. Oncotarget 2017 Dec 19;9(4):4758-4772. PMID 29435139.
The cells were obtained from University of North Carolina (UNC), Pediatric Preclinical Testing Program (PPT), and Coriell Institute (CI).
qHTS cell viability assay:
Cells were assayed in growth media at a density of 500-1,000 cells/well. Five microliters of cells were dispensed into 1,536-well, white, solid-bottom, TC-treated plates (Greiner Bio One) using a multidrop dispenser and incubated at 37 degrees C, 5% CO2, under a humidified atmosphere for 5 hours. Twenty-three nanoliters of compounds and controls (neutral control DMSO or positive control bortezomib at final concentration of 2.3 µM) were subsequently transferred by Kalypsys pintool. For primary screens, the MIPE collection was tested at 11-point dilutions (final concentrations range from 0.78 nM to 46 µM) and the NPC collection at 8-point dilutions (final concentrations range from 0.59 nM to 46 µM). Compounds tested in follow-up screens were assayed at 11-point dilutions. Cells were incubated for 48 hours, followed by addition of 3 µL of CellTiter-Glo (Promega). After a 15 min incubation at room temperature, samples were analyzed for luminescence intensity using a ViewLux High-throughput CCD imager equipped with clear filters.
Potency is the fitted concentration of half-maximal effect.

Structure (SMILES)	Potency
COc1cccc2c1C(=O)c1c(O)c3c(c(O)c1C2=O)C[C@@](O)(C(=O)CO)C[C@@H]3O[C@H]1C[C@H](N)[C@H](O)[C@H](C)O1	4.65 µM (active)
CC(=O)OCC(=O)[C@@]1(OC(C)=O)[C@@H](C)C[C@H]2[C@@H]3C[C@H](F)C4=CC(=O)C=C[C@]4(C)[C@@]3(F)[C@@H](O)C[C@@]21C	inactive
O=C(CCCN1CCC(O)(c2ccc(Br)cc2)CC1)c1ccc(F)cc1	inactive
CC1(C)O[C@@H]2C[C@H]3[C@@H]4CCC5=CC(=O)CC[C@]5(C)[C@@]4(F)[C@@H](O)C[C@]3(C)[C@]2(C(=O)CCl)O1	inactive
C[n+]1c2cc(N)ccc2cc2ccc(N)cc21 (tested in a mixture with another compound)	0.928 µM (active)
COc1c(C)c2c(c(O)c1C/C=C(\C)CCC(=O)O)C(=O)OC2	4.65 µM (active)
C[C@H]1C[C@H]2[C@@H]3CCC4=CC(=O)C=C[C@]4(C)[C@@]3(Cl)[C@@H](O)C[C@]2(C)[C@@]1(O)C(=O)CO	inactive
CC(=O)OCC(=O)[C@@]1(O)CC[C@H]2[C@@H]3CCC4=CC(=O)C=C[C@]4(C)[C@H]3[C@@H](O)C[C@@]21C	inactive
NC(CO)(CO)CO	inactive
CCCC(=O)O[C@]1(C(=O)CO)CC[C@H]2[C@@H]3CCC4=CC(=O)CC[C@]4(C)[C@H]3[C@@H](O)C[C@@]21C	inactive
CC1(C)O[C@@H]2C[C@H]3[C@@H]4C[C@H](F)C5=CC(=O)CC[C@]5(C)[C@H]4[C@@H](O)C[C@]3(C)[C@]2(C(=O)CO)O1	inactive
CC(=O)[C@H]1CC[C@H]2[C@@H]3C[C@H](C)C4=CC(=O)CC[C@]4(C)[C@H]3[C@@H](O)C[C@]12C	inactive
CCCCCCC[N+](CC)(CC)CCCCc1ccc(Cl)cc1	8.27 µM (active)
C[C@]12C=CC(=O)C=C1CC[C@@H]1[C@@H]2[C@@H](O)C[C@@]2(C)[C@H]1CC[C@]2(O)C(=O)CO	inactive
CN(C)/N=N/c1nc[nH]c1C(N)=O	inactive
CCC(C(=O)OCCN(CC)CC)c1ccccc1 (centres undefined)	inactive
NC(=O)CC[C@@H]1NC(=O)[C@H](Cc2ccccc2)NC(=O)[C@H](Cc2ccc(O)cc2)NC(=O)CCSSC[C@@H](C(=O)N2CCC[C@H]2C(=O)N[C@@H](CCCN=C(N)N)C(=O)NCC(N)=O)NC(=O)[C@H](CC(N)=O)NC1=O	inactive
CN(C)C(=S)SC(=S)N(C)C	4.65 µM (active)
CC(C)(C(=O)c1cccnc1)c1cccnc1	inactive
COc1cc(C=C2CCC/C(=C\c3ccc(O)c(OC)c3)C2=O)ccc1O	18.5 µM (active)
CC(=O)Oc1ccc(C(c2ccc(OC(C)=O)cc2)c2ccccn2)cc1	inactive
CC(=O)Oc1ccc2c(c1)CC[C@@H]1[C@@H]2CC[C@]2(C)[C@@H](O)CC[C@@H]12	inactive
Cc1c2oc3c(C)ccc(C(=O)N[C@@H]4C(=O)N[C@H](C(C)C)C(=O)N5CCC[C@H]5C(=O)N(C)CC(=O)N(C)[C@@H](C(C)C)C(=O)O[C@@H]4C)c3nc-2c(C(=O)N[C@@H]2C(=O)N[C@H](C(C)C)C(=O)N3CCC[C@H]3C(=O)N(C)CC(=O)N(C)[C@@H](C(C)C)C(=O)O[C@@H]2C)c(N)c1=O (I: T[dV]P[Sar][NMeV] / II: T[dV]P[Sar][NMeV]; ester I:1-I:C, II:1-II:C; linker I:N-II:N via Actinocin(9to1))	0.0208 µM (active)
CCCCC(CC)CN=C(N)NC(N)=NCCCCCCN=C(N)NC(N)=NCC(CC)CCCC (centres undefined)	5.22 µM (active)
C[C@@H]1C[C@H]2[C@@H]3CCC4=CC(=O)C=C[C@]4(C)[C@@]3(F)[C@@H](O)C[C@]2(C)[C@H]1C(=O)CO	inactive
OC[C@H]1O[C@@H](n2cnc3c(=S)nc[nH]c32)[C@H](O)[C@@H]1O	14.7 µM (active)
C[C@]12C=CC(=O)C=C1[C@@H](F)C[C@@H]1[C@@H]2[C@@H](O)C[C@@]2(C)[C@H]1CC[C@]2(O)C(=O)CO	inactive
CC(=O)OCC(=O)[C@@]12OC(C)(C)O[C@@H]1C[C@H]1[C@@H]3C[C@H](F)C4=CC(=O)C=C[C@]4(C)[C@@]3(F)[C@@H](O)C[C@@]12C	inactive
CCOc1ccc2nc3cc(N)ccc3c(N)c2c1	16.5 µM (active)
